Consider 23 compounds from the supplement of paper PMC6518042.

SMILES strings stand for the structures.

The assay concerns Pectobacterium parmentieri SCC3193. Nature of the assay: DuctApe activity index (growth/respiration on compound as sole nutrient source, blank-subtracted) (activity index (0-3)); higher = stronger utilization of the compound, active = 3 or more. As to conditions: nutrient role (plate category): carbon. Here is the method:
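Biolog Phenotype Microarray plates PM1, PM2A (carbon), PM3 (nitrogen) and PM4 (phosphorus/sulfur) inoculated with P. parmentieri SCC3193 in M9-C minimal salts medium with Biolog dye A, and read in the OmniLog for 46 h. Each well was tested in triplicate and the experiment was run twice. DuctApe computed a blank-subtracted activity index (AV, 0-3) from the mean curves; growth is positive at AV >= 3 and negative at AV <= 2.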
For the compound `C[C@@H](O)[C@H](O)[C@H](O)[C@@H](O)C=O` [D-Fucose], the DuctApe activity index is 0 (inactive). On to `OC1OC[C@@H](O)[C@H](O)[C@H]1O` (stereo partly drawn) [D-Xylose], for which the DuctApe activity index is 3 (active). Under `NC(=O)CCC(=O)O` [Succinamic acid] stands 3 (active); under `OCc1ccccc1O[C@@H]1O[C@H](CO)[C@@H](O)[C@H](O)[C@H]1O` [Salicin], 3 (active).

With `OC[C@@H](O)[C@@H](O)[C@H](O)[C@@H](O)CO` [D-Sorbitol], the DuctApe activity index is 0 (inactive). As for `CO[C@@H]1O[C@H](CO)[C@H](O)[C@H](O)[C@H]1O` [b-Methyl-D-Galactoside], the figure is 2 (inactive). In the case of `O=C1O[C@H]([C@@H](O)CO)[C@@H](O)[C@@H]1O` [L-Galactonic acid-g-Lactone], the DuctApe activity index is 3 (active). Under `OC[C@H]1O[C@H](OC[C@H]2O[C@H](OC[C@H]3O[C@H](O[C@]4(CO)O[C@H](CO)[C@@H](O)[C@@H]4O)[C@H](O)[C@@H](O)[C@@H]3O)[C@H](O)[C@@H](O)[C@H]2O)[C@H](O)[C@@H](O)[C@H]1O` [Stachyose] stands 3 (active). As for `O=C[C@H](O)[C@@H](O)[C@H](O)[C@H](O)CO[C@@H]1O[C@H](CO)[C@@H](O)[C@H](O)[C@H]1O` [Gentiobiose], the figure is 3 (active).

Consider `OC[C@H]1O[C@@H](O[C@H]2[C@H](O)[C@@H](O)[C@@H](O)O[C@@H]2CO)[C@H](O)[C@@H](O)[C@H]1O` [a-D-Lactose], for which the DuctApe activity index was 3 (active). As to `OC[C@H]1O[C@@](CO)(O[C@H]2O[C@H](CO)[C@@H](O)[C@H](O)[C@H]2O)[C@@H](O)[C@@H]1O` [Sucrose], the DuctApe activity index was 3 (active). `CC(O)(CC(=O)O)C(=O)O` (stereo not drawn) [Citramalic acid]: the DuctApe activity index was 0 (inactive). Under `Nc1ncnc2c1ncn2[C@H]1C[C@H](O)[C@@H](CO)O1` [2`-Deoxyadenosine] stands 1 (inactive); under `OC[C@H]1O[C@@H](Oc2ccc(O)cc2)[C@H](O)[C@@H](O)[C@@H]1O` [Arbutin], 3 (active). As for `CC(O)CO` (stereo not drawn) [1,2-Propanediol], the figure is 0 (inactive); as for `O=CO` [Formic acid], 2 (inactive); as for `CC(=O)N[C@H]1[C@H]([C@H](O)[C@H](O)CO)OC(O)(C(=O)O)C[C@@H]1O` (stereo partly drawn) [N-Acetyl-Neuraminic acid], 0 (inactive). As for `OC[C@@H](O)[C@@H](O[C@@H]1O[C@H](CO)[C@H](O)[C@H](O)[C@H]1O)[C@H](O)[C@@H](O)CO` [D-Lactitol], the figure is 0 (inactive).

Consider `O=C(CO)CO` [Dihydroxyacetone], for which the DuctApe activity index is 1 (inactive). Turning to `CCC(=O)O` [Propionic acid], the DuctApe activity index was 0 (inactive). As for `NCC(=O)N1CCC[C@H]1C(=O)O`, the figure is 0 (inactive); as for `O=C(O)[C@H]1OC(O)[C@H](O)[C@@H](O)[C@H]1O` (stereo partly drawn) [D-Galacturonic acid], 3 (active); as for `OC[C@H]1O[C@@H]2O[C@H]3[C@H](O)[C@@H](O)[C@@H](O[C@H]4[C@H](O)[C@@H](O)[C@@H](O[C@H]5[C@H](O)[C@@H](O)[C@@H](O[C@H]6[C@H](O)[C@@H](O)[C@@H](O[C@H]7[C@H](O)[C@@H](O)[C@@H](O[C@H]8[C@H](O)[C@@H](O)[C@@H](O[C@H]1[C@H](O)[C@H]2O)O[C@@H]8CO)O[C@@H]7CO)O[C@@H]6CO)O[C@@H]5CO)O[C@@H]4CO)O[C@@H]3CO` [b-Cyclodextrin], 0 (inactive).
